Hits are enriched below; roughly 21% of the tested compounds scored in any of these assays.
Pf growth 96h: P. falciparum growth inhibition at 96 hours | P. falciparum luciferase reporter growth, 96 h | AID 504834 | Potency, µM (series often up to 28.7 µM), for inactives: top-dose activity change, negative = inhibition, actives largely listed as inhibitors | 6.9% of 320,000 active; also: potency is read from the fitted curve at half-maximal effect; % is scaled to controls: 0 for no effect and ±100 for the full control effect
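96 h incubation, 37 C, 5% CO2, of luciferase-reporter P. falciparum-infected RBCs (2% hematocrit, 0.05% parasitemia final) with test compounds; endpoint luminescence.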
Pf growth 48h: inhibits P. falciparum growth in the first generation, 48 h; Potency, µM (series often up to 28.7 µM), without a hit: at the highest dose activity change, negative = inhibition, hits mostly inhibitors; P. falciparum luciferase growth in erythrocytes, 48 h; 5.9% of 310,000 active; AID 504832; also: potency is read from the fitted curve at half-maximal effect; % is scaled to controls: 0 for no effect and ±100 for the full control effect
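Luciferase-expressing parasites in RBCs, 2% Hct / 0.1% parasitemia final; RPMI 1640 + 0.5% Albumax; 37 C, 5% CO2, one generation; luminescence read-out, lower signal = inhibition.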
Shiga toxin inh: blocks Shiga toxin action in Vero cells; 9.2% of 290,000 active; Vero cells, Shiga toxin protein synthesis inhibition reporter; AID 2315; inhibition, % at 38.7 µM; in the data active = inhibition mostly above about 28%, no sharp cut-off; inactive = mostly below about 43%; also: 0% is about no effect
Cycloheximide cs: counter-screen hit for Shiga toxin inhibitors, cycloheximide. 12% of 300,000 active. max response, %. cell reporter, cycloheximide protein synthesis inhibition counterscreen; in the data active = max response mostly above about 13%, no sharp cut-off; inactive = mostly below about 14%; also: read at 38.3 µM for the half of the compounds with a filed dose; 0% is about no effect
HCV inh: blocks hepatitis C virus | Huh7.5.1 HCVcc-Cre infection, luciferase reporter, 44 h | Potency, µM (titrated, usually from 41.8 µM), inactives show top-dose activity change, negative = inhibition, most hits filed as inhibitors | 3.4% of 340,000 active; also: potency is read from the fitted curve at half-maximal effect; % is scaled to controls: 0 for no effect and ±100 for the full control effect
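1,000 cells/well; 4 h culture; + compound; + HCVcc-Cre (~0.5 moi); 44 h; luciferase substrate, RT 15 min; read 15 sec.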
HCMV antiviral: human cytomegalovirus inhibition | HFF cells, HCMV-luciferase reporter, 72 h; active compounds read low | activity change, negative = inhibition, % at 57.5 µM | 4.5% of 410,000 active | AID 1259415; in the data active = activity change below about -60%; inconclusive = no clear call, values can overlap the other calls; inactive = above about -39%; also: % is scaled to controls: 0 for no effect and ±100 for the full control effect
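Two compound doses tested in HFFs infected with HCMV-luciferase, MOI 1 PFU/cell, 72 h at 37C. Lysate luminescence read with OneGlo; data normalized against buffer-only and 10uM Salinomycin inhibitor controls.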
Numbers without * were called inactive; ? = inconclusive; / = no result shown; [ ] = remark or other dose. Unless noted, calls follow the shape of the dose curve; as a rule, active = well fitted inhibition curve with a large enough effect; inconclusive = small, poorly fitted or top-dose-only effect, or another doubt; inactive = no such curve, though single readings can be large or run the other way.

SMILES | Pf growth 96h | Pf growth 48h | Shiga toxin inh | Cycloheximide cs | HCV inh | HCMV antiviral
Cc1ccc(C(=O)Nc2nnc(-c3ccco3)o2)cc1 | ? | 89% | 18 | 44* | -4% | -12
Cc1ccc(S(=O)(=O)N2CCN(C(=O)COC(=O)CCOc3ccccc3C)CC2)c(C)c1 | 12% | ? | / | / | 14% | -5
O=C(N/N=C/c1ccoc1)c1ccc(Cl)cc1 | ? | 2.6µM* | -14 | -3 | 1% | -75*
C=CCNC(=O)C1CCN(c2nc(C)cc(-c3ccccc3)n2)CC1 | -21%[5.75 µM] | ? | 132* | 36* | 2.8µM* | 50
O=C(Nc1ccncc1)c1ccc(Cl)c(Cl)c1 | 2.9µM* | ? | 28 | 13 | -24% | 7
CN(C)CCCN(C(=O)/C=C/c1cccs1)c1nc2ccc(F)cc2s1 | ? | ? | -39 | -15 | -28% | ?
NC(=O)C(=O)NN=C1C2CC3CC(C2)CC1C3 | 5% | 0% | 16 | 8.0* | 2% | 17
N#Cc1ccccc1OCC(=O)NCc1ccccc1CN1CCCC1 | ? | ? | / | / | ? | 0
Cc1cc(C)cc(N2C(=O)c3nccnc3C2=O)c1 | 12µM* | 13% | 1 | -4 | 23% | -5
CCC(=NCc1ccc2c(c1)OCO2)c1c(O)n(C)c(=O)n(C)c1=O | 19% | 5% | -30 | -7 | ? | -66*
COc1ccc(OCC(=O)Nc2ccc(N3CCN(C(=O)c4ccccc4)CC3)c(Cl)c2)cc1 | -78% | 8.3µM* | -2 | 9 | ? | ?
CCOC(=O)c1[nH]c(C)c(C(=O)OC)c1C | 102% | 92% | 28 | 13* | 6% | 59
CN(CC(=O)Nc1ccc(N2CCOCC2)cc1)C(=O)c1cc(S(=O)(=O)N(C)C)ccc1Cl | 39% | 0% | 59 | 0 | 13% | 47
CCCNC(=O)Cn1c2ccccc2c2nc(=O)cc(C)n21 | 8.3µM* | / | -13 | 2 | 23% | 27
O=C(CSc1nnc(-c2ccncc2)n1Cc1ccco1)Nc1nccs1 | 7.4µM* | 14% | 1 | -2 | ? | 8
Cc1ccc2c(c1)=N/C(=N\c1[nH]c(O)c3ccccc13)N=2 | / | / | / | / | / | 13
Cc1ccc(Cl)cc1Nc1nc(-c2sc(NC(=O)c3cccc(Cl)c3)nc2C)cs1 | ? | ? | -3 | 11 | / | /
COc1ccccc1NC(=O)COc1ccc(/C=N/NC(=O)CSCc2ccc(Cl)cc2)cc1 | 16% | 17% | -11 | -3 | ? | -18
O=C1CCc2cc(S(=O)(=O)NCc3ccc(F)cc3)cc3c2N1CCC3 | -4% | 0% | / | / | -24%[8.37 µM] | -25
O=C(C[N+]1(CC#Cc2ccccc2)CCOCC1)c1ccc(Cl)cc1 | 40% | ? | 6 | 8 | -3% | 9
C=CCOc1ccc(CNc2ccc3[nH]c(=O)[nH]c3c2)cc1OC | -109% | -3% | 16 | 5 | -14% | 11
Clc1ccc(-c2nnc(CNC3CC3)o2)cc1 | 32% | 29% | 23 | 21* | 6% | 26
C=C(C(=O)c1ccccc1)C(C)CC(=O)c1ccccc1 (stereo not given) | 6% | -5% | -2 | 7 | ? | -82*
COCCNC(=O)c1cccc(OC2CCN(Cc3ccc(F)cc3OC)CC2)c1 | 71% | 0% | 1 | 1 | -18% | -2
Cc1c(NC(=O)Nc2cc(F)c(F)cc2Cl)c(=O)n(-c2ccccc2)n1C | / | / | / | / | -29% | 22
SMILES | Pf growth 96h | Pf growth 48h | Shiga toxin inh | Cycloheximide cs | HCV inh | HCMV antiviral
Cc1cccc(NC(=S)N/N=C/c2ccc([N+](=O)[O-])s2)c1 | ? | ? | 32* | 19 | 8.9µM* | -93*
Cc1nn(C(C)(C)C)c(C)c1/C=N/OC(=O)Nc1ccc(Cl)cc1 | -21% | -32% | -23 | -4 | ? | -101*
OC(C#Cc1ccccn1)c1cccs1 (stereo not given) | -13% | 10µM* | 48* | 51* | ? | -62*
Cc1ccc(N(CC(=O)NCCc2ccccc2)S(=O)(=O)N(C)C)cc1 | / | / | / | / | / | -4
COc1ccc(NC(=O)CSc2nncn2C)cc1 | 18% | 1% | 16 | 25* | 35% | -18
O=C(Nc1ccc(Cl)cc1F)c1cc(S(=O)(=O)NCc2ccc3c(c2)OCO3)ccc1F | / | / | / | / | / | 72

Screening data deposited in PubChem by National Center for Advancing Translational Sciences (NCATS).
